Measurements published in paper PMC5540273 (PLoS ONE, 2017).

The compounds below were run on CDKL2. Conditions: concentration: 1 μM, replicates: in singlicate; n = 1.
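Note: KINOMEscan kinase panel screen.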

COC(=O)c1c(-c2ccccc2)c2cc(C)ccc2c(=O)n1Cc1ccccc1 and COC(=O)c1c(-c2ccccc2)c2cc(Br)ccc2c(=O)n1Cc1ccc(S(C)(=O)=O)cc1 are the same in “%Inh” value: 0% for the first, 0% for the second.

Going from CCc1ccc(-c2ccc3c(c2)-c2nn(C)cc2S(=O)(=O)N3C)cc1 to Cc1nnc(-c2ccc(C)c(-c3ccc(C(=O)O)cc3)c2)o1 [GW608005], the “%Inh” value falls from 19% to 6%.

First: O=C(Nc1ccc2c(c1)OCO2)NC1CCN(c2ccnc(NCc3ccc(F)cc3)n2)CC1 [GSK1379859]
Second: COc1ccc(CNC(=O)NC2CCN(c3ccnc(Nc4ccc(F)cc4)n3)C2)cc1 (stereo not shown) [GSK1379706]
The “%Inh” value of the first is lower: 13% for the first, 31% for the second.

Going from CCCNC(=O)Nc1ccc(Oc2ncnc3ccn(C)c23)cc1 to Cc1ccc(Oc2ccc(Nc3ncnc4cc[nH]c34)cc2C)cn1, the “%Inh” value falls from 4% to 0%.

Compared with CCC(=O)c1c(-c2ccccc2)c2cc(Cl)ccc2c(=O)n1Cc1cc(C(=O)NC2CC2)n(C)n1, CCC(=O)c1c(-c2ccccc2)c2cc(Cl)ccc2c(=O)n1Cc1cc(S(C)(=O)=O)n(CCC(C)(C)O)n1 is lower in “%Inh” value: 3% for the first, 0% for the second.

CCC(=O)c1c(-c2ccccc2)c2cc(Cl)ccc2c(=O)n1Cc1cc(S(C)(=O)=O)n(CC(F)F)n1 and COC(=O)c1c(-c2ccccc2)c2cc(Br)ccc2c(=O)n1Cc1ccc(NC(=O)CCC(=O)O)cc1 are the same in “%Inh” value: 0% for the first, 0% for the second.

Compared with COc1cccc(C2=C(Nc3cccc(C(=O)O)c3)C(=O)NC2=O)c1 [SB-390770], CN1C(=O)C(Nc2ccccc2)=C(c2ccccc2)C1=O [SB-300079] is lower in “%Inh” value: 24% for the first, 13% for the second.

COc1cc(OC)cc(-c2cc3cnc(N)nc3nc2NC(=O)NC(C)(C)C)c1 and COc1ccc(-c2cc3c(C)nc(N)nc3n([C@H]3CC[C@H](O)CC3)c2=O)cn1 are the same in “%Inh” value: 0% for the first, 0% for the second.

Nc1ncnc2c1ncn2-c1cccc(F)c1 [SKF-97560] and Nc1ncnc2c1ncn2-c1cccc2ccccc12 [SKF-97184] are the same in “%Inh” value: 0% for the first, 0% for the second.

Going from COc1cc2nccc(Nc3cccc(Oc4ccccc4)c3)c2cc1OC.Cl [GW284543] to COc1cc2nccc(Nc3ccc(OCc4ccc(NC(C)=O)cc4)cc3)c2cc1OC.Cl [GW440135], the “%Inh” value falls from 7% to 0%.

First: COc1ccc(-c2coc3ccc(-c4nnc(SCc5cccc(C#N)c5)o4)cc23)cc1
Second: Nc1nccc2scc(-c3ccc4c(c3)CCN4C(=O)Cc3ccccc3)c12 [GSK2576924]
The “%Inh” value of the first is lower: 0% for the first, 17% for the second.

First: Cc1ccccc1COc1cc(-n2cnc3cc(Cl)ccc32)sc1C(N)=O [GW813349]
Second: COc1cc2ncn(-c3cc(OCCCc4ccccc4)c(C(N)=O)s3)c2cc1OC [GSK205189]
The “%Inh” value of the first is higher: 13% for the first, 7% for the second.

Going from O=C(Nc1n[nH]c2cc(-c3ccccc3F)ccc12)C1CC1 [SB-733371] to O=C(Nc1n[nH]c2nc(-c3ccccc3)c(Br)cc12)C1CC1 [SB-708998], the “%Inh” value falls from 79% to 30%.

First: O=C(NCc1cccs1)c1cc(C(=O)c2c(Cl)cccc2Cl)c[nH]1 [GW823670]
Second: CCc1nc(-c2cccc(C)c2)c(-c2ccncc2)s1
The “%Inh” value of the first is lower: 0% for the first, 4% for the second.

Compared with COc1ccc(Nc2nccc(N3CCC(NS(=O)(=O)c4ccc(NC(C)=O)cc4)C3)n2)cc1 (stereo not shown) [GSK1379729], CCS(=O)(=O)c1ccc(OC)c(Nc2ncc(-c3ccc(F)cc3)o2)c1.Cl [GW591947] is higher in “%Inh” value: 14% for the first, 29% for the second.

Compared with Nc1n[nH]c2nnc(-c3ccccc3)c(-c3ccccc3)c12 [GW554060], Nc1n[nH]c2ncc(-c3ccccc3)cc12 [SB-517081] is higher in “%Inh” value: 0% for the first, 34% for the second.

First: OCCCNc1nccc(-c2c(-c3cccc(C(F)(F)F)c3)nn3cc(C(F)(F)F)ccc23)n1 [GW630813]
Second: COc1cc(Nc2ccnc3ccc(C(F)(F)F)cc23)cc(OC)c1OC [GW577382]
The “%Inh” value of the first is lower: 7% for the first, 21% for the second.

Going from Cc1cccc(-c2nc(Nc3ccc4c(cnn4C)c3)c3ccccc3n2)n1 [GW876731] to Cc1ccc(-c2ccc3c(ccc4sc5c(c43)NC[C@@H](C)N=C5N(C)C)n2)cn1, the “%Inh” value falls from 23% to 0%.

With COc1ccc(-c2cc3c(C)nc(N)nc3n([C@H]3CC[C@H](OCCO)CC3)c2=O)cn1 the “%Inh” value was 0%.
